Source: PubChem BioAssay
Most compounds without a hit are left out; they make up all but 3.6% or so of the library.
Peg3 promoter: Peg3 promoter activity inhibition; HeLa PEG-Prom luciferase reporter, luminescence, overnight; inhibition, % at 20 µM; 360,000 tested, 1.7% active;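 active = inhibition of at least 50% at 20 µM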
HSP90 refold inh: blocks HSP90-mediated luciferase refolding in reticulocyte lysate; inhibition, % at 5.6 µM; 290,000 tested, 0.91% active; AID 1789; Rabbit reticulocyte lysate, luciferase refolding luminescence, 3 h;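 active = inhibition above the screen-wide mean plus 3 SD, computed separately per campaign, cut at about 16% in these data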;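 note: 0% = DMSO wells and 100% = 60 µM geldanamycin wells; inhibitors lower the luminescence because luciferase stays unfolded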
CF NFkB inh: cystic fibrosis NF-kB activation inhibition | KKLEB NF-kB-GFP reporter, PAF-induced, GFP fluorescence overnight | inhibition, % at 5 µM | 360,000 tested, 0.86% active | AID 588850;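 active = at least 50% inhibition at 5 µM, scaled per plate between neutral and stimulator controls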;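 note: PAF is a Pseudomonas aeruginosa culture filtrate used as stimulus; plate controls were PAF-stimulated DMSO wells for no effect and unstimulated DMSO wells for full effect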
KKLEB tox: reduces viability of KKLEB cystic fibrosis airway cells; KKLEB CF airway cells viability, ATPlite luminescence, overnight; active compounds read low; cells stimulated with P. aeruginosa culture filtrate; activity change (cytotoxicity), % at 5 µM; 360,000 tested, 0.36% active;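 active = corrected activity change at or below -50% at 5 µM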
Mdm2 MdmX PPI: inhibitors of human Mdm2/MdmX interaction. O15151+Q00987. SaOS-2 split-luciferase Mdm2/MdmX complementation, luminescence. inhibition, % at 8 µM. 330,000 tested, 3% active;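 active = inhibition of at least 50% at 8 µM in the primary screen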
Target sequence (O15151 whole entry, looked up): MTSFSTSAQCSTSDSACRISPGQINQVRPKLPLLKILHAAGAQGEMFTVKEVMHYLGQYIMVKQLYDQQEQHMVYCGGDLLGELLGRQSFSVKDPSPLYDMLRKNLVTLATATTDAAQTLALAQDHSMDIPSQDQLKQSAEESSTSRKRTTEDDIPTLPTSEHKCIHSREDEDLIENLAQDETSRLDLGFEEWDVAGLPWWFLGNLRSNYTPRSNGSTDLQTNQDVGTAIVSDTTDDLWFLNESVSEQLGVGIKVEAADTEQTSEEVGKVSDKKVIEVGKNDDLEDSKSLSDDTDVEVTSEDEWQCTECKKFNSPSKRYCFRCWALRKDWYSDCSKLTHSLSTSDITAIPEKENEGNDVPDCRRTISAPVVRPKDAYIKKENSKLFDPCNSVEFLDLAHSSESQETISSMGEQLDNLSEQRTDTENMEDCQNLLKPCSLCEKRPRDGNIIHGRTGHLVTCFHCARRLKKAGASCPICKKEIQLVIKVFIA
Target sequence (Q00987 whole entry, looked up): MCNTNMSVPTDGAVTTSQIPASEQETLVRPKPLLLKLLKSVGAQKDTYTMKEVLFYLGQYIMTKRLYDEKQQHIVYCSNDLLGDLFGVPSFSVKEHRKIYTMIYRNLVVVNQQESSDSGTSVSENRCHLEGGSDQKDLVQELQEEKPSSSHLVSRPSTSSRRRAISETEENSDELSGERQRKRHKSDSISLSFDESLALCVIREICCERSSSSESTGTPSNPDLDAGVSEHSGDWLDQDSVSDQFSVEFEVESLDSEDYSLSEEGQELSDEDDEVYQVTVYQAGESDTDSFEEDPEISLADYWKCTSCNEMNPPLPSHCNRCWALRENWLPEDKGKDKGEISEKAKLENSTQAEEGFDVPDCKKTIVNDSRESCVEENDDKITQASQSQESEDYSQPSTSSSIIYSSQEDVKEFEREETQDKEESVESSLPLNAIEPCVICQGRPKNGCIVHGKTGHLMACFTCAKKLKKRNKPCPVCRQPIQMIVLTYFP
LGR2 antag: Drosophila LGR2 receptor signaling inhibition. HEK293 LGR2, CRE-luciferase, bursicon-stimulated, 4 h. inhibition, % at 9.99 µM. 380,000 tested, 0.35% active;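 active = drop in luminescence signal, shown as inhibition above about 50% in the replicate tests, limit read from the data, passing the limit was not always enough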;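 note: agonist challenge used bursicon conditioned medium at about half maximal strength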
Mdm2 MdmX conf: confirmation of human Mdm2/MdmX interaction inhibitors | Mdm2-MdmX binding, luminescent assay | 10,000 tested, 55% active | shares compounds with Mdm2 MdmX PPI | AID 489028 | inhibition, % at 8 µM; in the data active = inhibition above about 40%
FLuc counter: counter-screen for Mdm2/MdmX inhibitors: full-length luciferase; shares compounds with Mdm2 MdmX PPI; SaOS-2 full-length luciferase counterscreen, luminescence; inhibition, % at 8 µM; 6,200 tested, 77% active; AID 504607;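 active = mean inhibition at 8 µM reaching about 37%, which flags the compound as non-specific, limit read from the data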;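 note: p53-null SaOS-2 cells with luciferase driven by a doxycycline-inducible promoter; compound on cells about two nights before reading with doxycycline added after day one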
* = called active by the depositor; nt = no result given.

SMILES	Peg3 promoter	HSP90 refold inh	CF NFkB inh	KKLEB tox	Mdm2 MdmX PPI	LGR2 antag	Mdm2 MdmX conf	others
COc1cc(/C=N/Nc2nc(Nc3ccc(C)cc3)nc(-n3nc(C)cc3C)n2)cc(OC)c1OC	48	-1	48	7	59*	nt	73*	FLuc counter=62*
COC(=O)c1c(-c2ccsc2)sc2ccc(-c3cc(OC)c(OC)c(OC)c3)cc12	16	nt	35	-8	64*	14	33
C=CCn1c(C)cc(C2=NNC(=NC(C)(C)C)SC2)c1C	43	5	-4	-10	88*	0	93*	FLuc counter=80*
CC(C)NC(=O)Nc1ccc2c(c1)C(=O)N([C@@H](C)CO)C[C@@H](C)[C@@H](CN(C)C(=O)Nc1ccccc1)O2	nt	nt	nt	nt	nt	7	nt
C[C@H](CO)N1C[C@H](C)[C@H](CN(C)C)Oc2cc(-c3cccc(F)c3)ccc2S1(=O)=O	nt	nt	nt	nt	nt	8	nt
COc1ccc(CN(C)C[C@@H]2Oc3ccc(NS(C)(=O)=O)cc3C(=O)N([C@H](C)CO)C[C@@H]2C)cc1	nt	nt	nt	nt	nt	-27	nt
COc1ccc2ccccc2c1/C=N/NC(=O)c1cccc(C)c1	-4	nt	-22	11	4	10	nt
COc1ccc(NC(=O)c2cnn(-c3ccccc3)c2C)c(OC)c1	-23	0	-16	11	-31	4	nt
O=C(CCS(=O)(=O)c1ccc(Br)cc1)NCc1ccco1	15	-4	12	-10	10	8	nt
CC1CCN(CCOCCOc2ccc(Br)cc2Cl)CC1	13	-1	14	-29	52*	-13	20
CCC/C=C/c1ccc(CN2C(C)C(=O)N(Cc3cn(Cc4ccco4)nn3)CCS2(=O)=O)cc1 (stereo unspecified)	14	nt	20	-10	nt	17	nt
C[C@@H]1CN([C@@H](C)CO)C(=O)c2cc(NC(=O)c3ccncc3)ccc2O[C@@H](C)CCCCO[C@@H]1CN(C)S(=O)(=O)c1cccs1	nt	nt	nt	nt	nt	-20	nt
CCCNC(=O)Nc1ccc2c(c1)C(=O)N(C)C[C@H](OC)[C@H](C)CN(Cc1ccccn1)[C@@H](C)CO2	nt	nt	nt	nt	nt	5	nt
Clc1ccc2c(c1)C(C1=NCCN1)c1ccccc1CS2 (stereo unspecified)	14	6	21	-12	51*	25	53*	FLuc counter=48*
CC(=O)N(C)C[C@H]1Oc2cc(C#Cc3ccccc3)ccc2S(=O)(=O)N([C@@H](C)CO)C[C@H]1C	nt	nt	nt	nt	nt	-4	nt
CN(C)CCCNC(=O)C[C@H]1C[C@H](C(=O)N2CCCCC2)[C@@]2(CCc3ccccc3)c3[nH]c4ccc(Cl)cc4c3CCN2C1=O	95*	nt	32	-41	97*	nt	91*	FLuc counter=51*
O=C(NC(NC(=S)Nc1ccccc1Cl)C(Cl)(Cl)Cl)c1cccc(Cl)c1 (stereo unspecified)	46	1	45	-32	97*	43	95*	FLuc counter=22
CNC[C@@H]1OCCCC[C@@H](C)Oc2ccc(N)cc2C(=O)N([C@@H](C)CO)C[C@H]1C	nt	nt	nt	nt	nt	-11	nt
O=S(=O)(NCC[C@H]1CC[C@H](NS(=O)(=O)c2cccc(Cl)c2)[C@@H](CO)O1)c1cccc(F)c1	nt	nt	nt	nt	nt	-12	nt
Cc1ccn2c(NC3CCCCC3)c(-c3ccc(SC4CCCCC4)cc3)nc2c1	nt	nt	nt	nt	nt	5	nt
O=C(C[C@@H]1CC[C@@H](NC(=O)c2ccc3c(c2)OCO3)[C@@H](CO)O1)NCc1ccc(F)cc1	nt	nt	nt	nt	nt	10	nt
COCC(=O)N1[C@H](C#N)[C@H](c2ccc(C3=CCCCC3)cc2)[C@H]1CO	nt	nt	nt	nt	nt	-17	nt
CCOc1ccc(NC(=O)c2cc(Cl)nc3ccccc23)cc1	18	-4	-2	-8	51*	11	38	FLuc counter=62*
Cc1ccc(-c2ccc3c(c2)O[C@H](CN(C)C(=O)C2CC2)[C@@H](C)CN([C@@H](C)CO)S3(=O)=O)cc1	nt	nt	nt	nt	nt	-20	nt
CCOC(=O)C1=C(c2ccccc2)N=c2s/c(=C\c3cccc(O)c3)c(=O)n2C1c1cccs1 (stereo unspecified)	19	6	8	-4	78*	nt	29
SMILES	Peg3 promoter	HSP90 refold inh	CF NFkB inh	KKLEB tox	Mdm2 MdmX PPI	LGR2 antag	Mdm2 MdmX conf	others
Cc1ccc(N2CN=c3s/c(=C\c4cccnc4)c(=O)n3C2)cc1	-55	-1	47	0	66*	nt	24
COc1ccccc1-c1cn(CC[C@H]2CC[C@@H](NC(=O)C3CCCC3)[C@@H](CO)O2)nn1	nt	nt	nt	nt	nt	25	nt
CCOC(=O)/C=C/C(=O)OCC(=O)Nc1ccc(C)cc1	7	-1	18	-12	9	nt	nt
CCCN1C[C@H](C)[C@@H](OC)CN(C)C(=O)c2cc(NC(=O)NC3CCCC3)ccc2OC[C@@H]1C	nt	nt	nt	nt	nt	8	nt
Cc1cc(=O)oc2cc(NC(=O)c3cccc(Br)c3)ccc12	-31	1	29	-6	66*	-29	-32
C/C(=N\NC(=O)c1nnn(-c2nonc2N)c1CSc1ccccc1)c1ccc2c(c1)OCO2	35	2	5	2	54*	5	17
Cc1nc(NC(=O)CSc2nc3cccnc3n2Cc2ccccc2)sc1C	32	2	-5	-1	78*	nt	20
Cc1cc(/C=N/NC(=O)c2cccc([N+](=O)[O-])c2)c(C)n1-c1ccc(Cl)cc1Cl	24	-1	-9	-2	50*	nt	35
Cc1ccc(S(=O)(=O)N(C)C[C@@H]2OCCCC[C@@H](C)Oc3ccc(NS(=O)(=O)c4c(C)noc4C)cc3C(=O)N([C@@H](C)CO)C[C@H]2C)cc1	nt	nt	nt	nt	nt	-8	nt
CCOC(=O)COn1c(=O)c(-c2ccc(OC)c(OC)c2)[n+]([O-])c2ccccc21	nt	3	nt	nt	93*	nt	29
O=C(c1ccc(Cl)c(S(=O)(=O)N2CCc3ccccc32)c1)N1CCN(c2ccccc2O)CC1	69*	nt	-4	-14	54*	13	6
Cc1ccc(N(CCC#N)C(=O)CCl)cc1C	46	5	24	-26	100*	-1	100*	FLuc counter=57*
Cc1nn(CC(=O)NCCCN2CCC(N3CCCCC3)CC2)c(=O)c2cc(-c3ccccc3)nn12	78*	-5	-7	-8	95*	-11	53*	FLuc counter=56*
CCC(=O)Nc1ccc2c(c1)OC[C@H](C)N(C(=O)CC1CC1)C[C@@H](C)[C@@H](OC)CN(C)C2=O	nt	nt	nt	nt	nt	3	nt
COc1ccc(Nc2nnc(SC(C(=O)Nc3cc(C)ccc3C)c3ccccc3)s2)cc1 (stereo unspecified)	28	7	21	-14	84*	15	5
C[C@@H]1CN([C@H](C)CO)S(=O)(=O)c2ccc(C#CC3CC3)cc2O[C@@H]1CN(C)C(=O)c1cccnc1	nt	nt	nt	nt	nt	3	nt
